This is part of a sample that, as a whole, favours compounds with a hit. Of some 83,000 tested, about 20% had one in any assay.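 Assay: single dose, 48 h. Readout: percent growth (0 = no net growth; negative = cell death). Active: <10.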 Values without a mark were called inactive. Active and inactive are the calls of the source.
Tests used:
Assay in all cases: NCI-60 one-dose screen, 48 h (100 = growth as untreated, 0 = no growth, -100 = all killed)
Settings in all cases: 10 µM unless noted
[1] = system: SK-MEL-2 melanoma
[2] = system: UO-31 renal
[3] = system: TK-10 renal
[4] = system: ACHN renal
[5] = system: CAKI-1 renal
[6] = system: A498 renal
[7] = system: CCRF-CEM leukemia
[8] = system: MOLT-4 leukemia
[9] = system: EKVX NSCLC
[10] = system: SN12C renal

Structure (SMILES)	growth [1]	growth [2]	growth [3]	growth [4]	growth [5]	growth [6]	growth [7]	growth [8]	growth [9]	growth [10]
O=C(NCc1ccco1)Nc1cccc2c(NC(=O)NCc3ccco3)cccc12	78.2% [100 µM]	103% [100 µM]	131% [100 µM]	106% [100 µM]	100% [100 µM]	110% [100 µM]	44.7% [100 µM]	59.1% [100 µM]	–	–
OCC(O)COc1ccc(Cl)cc1Cl (configuration not stated)	–	89.4%	101%	93.2%	96%	99%	119%	99.2%	96.5%	95%
CC(=O)OC(C)c1cccc(C#N)c1 (configuration not stated)	110%	85.1%	110%	–	101%	–	97.7%	102%	–	99.1%
C=CCC(OC(C)=O)c1ccc(OC)c(OC)c1 (configuration not stated)	–	90.4%	102%	99%	92.3%	110%	100%	-29% (active)	107%	102%
O=c1cc(C(F)(F)F)[nH]c(=S)[nH]1	111%	87.3%	97.7%	108%	–	139%	119%	105%	–	–
CCN(CC)CCN1CNC(=S)NC1	95.1%	–	103%	–	106%	105%	97.8%	97.1%	–	98.4%
CC(=O)c1cccc(NS(=O)(=O)c2ccc(C)cc2)c1	77.9%	77%	90.3%	106%	81.6%	–	84%	73.9%	–	–
CCCC(=O)CC(=O)c1ccccc1	78.5%	90.8%	94.8%	–	107%	70.4%	97.5%	107%	–	96.3%
CCOc1ccccc1NC(=O)CCl	–	116%	94.5%	108%	95.6%	113%	63.5%	70.2%	111%	94.5%
COC1OC(C(O)C(O)CO)C(O)C(O)C1O (configuration not stated)	99.5%	97.1%	107%	101%	95.6%	107%	95.4%	105%	–	–
CN(C)c1ccc(O)c2c1CC1CC3C(N(C)C)C(=O)C(C(N)=O)=C(O)C3(O)C(=O)C1=C2O (configuration not stated)	17.6%	23.6%	–	35.5%	-3.07% (active)	26.2%	–	79.1%	–	35.6%
CCOC(=N)CC(=O)Nc1cccc(C)c1Cl	–	70.5%	113%	105%	93.7%	120%	109%	108%	109%	98.6%
Cc1ccc([N+](=O)[O-])c(C)n1	120%	–	117%	91.5%	–	79.8%	96.4%	115%	–	106%
O=Cc1ccc(Cl)c(Cl)c1	–	80.1%	98%	103%	111%	83.3%	97.8%	106%	109%	110%
COC(c1ccc2c(c1)OCO2)C(C)Br (configuration not stated)	–	91.8%	85.8%	–	83.7%	95.6%	93.3%	91.6%	90.3%	100%
CCCCN(C=S)CCCC	–	93.5%	98.4%	95.7%	95.2%	91.4%	95.7%	91.4%	103%	97.5%
C#CC(O)c1ccccc1 (configuration not stated)	–	101%	99.5%	104%	103%	94.2%	–	99.4%	103%	104%
O=C(OC1CCCC1)c1ccccc1Cl	–	93.2%	100%	–	101%	86.6%	107%	110%	111%	108%

Structure (SMILES)	growth [1]	growth [2]	growth [3]	growth [4]	growth [5]	growth [6]	growth [7]	growth [8]	growth [9]	growth [10]
CCOP(=O)(OCC)/C(=C\N1C(=O)CC(=O)NC1=S)C(=O)OC	–	90%	112%	99.5%	97.4%	87.7%	103%	100%	98.9%	101%
CC(C)(C)CC1(C)NC(=O)NC1=O (configuration not stated)	–	100%	125%	109%	–	120%	-59.7% (active)	93.2%	108%	110%
O=c1[nH]c(=O)c2cc(Cl)cc(Cl)c2[nH]1	–	75.3%	97.6%	103%	92%	121%	99.6%	95.7%	92.7%	91%
N#CC1(O)CCCCC1	–	85.6%	102%	106%	92.5%	87.9%	–	102%	101%	110%
CCOc1ccc(NC(=S)N2CCC(CCCC3CCN(C(=S)Nc4ccc(OCC)cc4)CC3)CC2)cc1	–	-7.89% (active)	96.9%	82.8%	69.7%	79%	81.6%	73.7%	60.5%	95.9%
Oc1cccnc1CN1CCCC1	–	92.1%	111%	–	97%	108%	101%	94.2%	106%	97.6%
O=C(O)Cc1ccc(Cl)cc1	–	99.4%	107%	103%	–	95.9%	132%	8.9% (active)	79.2%	122%
NC(=S)c1c(N)n(C2OC(CO)C(O)C2O)c2ncnc(N)c12 (configuration not stated)	–	-40% (active)	-4.54% (active)	11.3%	–	-55.6% (active)	-48.9% (active)	–	-27.4% (active)	15%
Cc1cc(NC(=O)c2ccccc2)c(Cl)cc1N	–	86.6%	141%	98.8%	–	–	47.9%	–	107%	100%
Nc1cc2c(cc1Cl)C(=O)c1ccccc1C2=O	–	-15% (active)	33.8%	3.29% (active)	–	103%	80.5%	85.8%	42.5%	34%
CCOC(=O)c1cc(C)[nH]c(=O)c1C#N	–	105%	101%	101%	56.9%	108%	81.9%	72.1%	86.8%	102%
Cc1ccc(OC(=O)c2ccccc2)cc1	–	97.2%	98.1%	–	114%	95.6%	108%	104%	122%	109%
C=COC(=O)CCOCC(CC)CCCC (configuration not stated)	–	79.5%	103%	106%	96.5%	91.9%	–	93.9%	110%	104%
O=C1NCC2CCCC1C2 (configuration not stated)	–	92.7%	101%	111%	–	133%	104%	103%	118%	101%
COC1=C(OC)C(=O)C(SC/C=C(\C)CCCC(C)CCCC(C)CCCC(C)C)=CC1=O (configuration not stated)	–	-3.97% (active)	56%	20.6%	102%	16.8%	–	10.4%	27.6%	15.4%
Cc1ccc(N)c(S(=O)(=O)O)c1	–	92.1%	128%	102%	90.8%	118%	–	83.6%	110%	100%
CC(=O)c1ccc(C)cc1	–	75.7%	105%	109%	109%	94.5%	108%	107%	98.5%	103%

From PubChem BioAssay (NCI)
